Assay results as given in PubChem BioAssay AID1259421 (Broad Institute, 2018).
Where “and” joins values, the source holds several entries; their conditions need not be identical. Equal entries are not always repeated. About 610 (9.5%) of roughly 6,400 compounds were called active. This is one part of a sample in which actives are shown more often than they occur. No stated cut-off is given here; in the data, active means activity change below about -70%; inconclusive means no clear call, values can overlap the other calls; inactive means above that. The source holds several records for some structures; these can differ, active in one and inactive in another. *1 amine or outer side, *2 acyl side, *3 side chain or, on linkers, in order; H or OH if unused. Where a SMILES comes first, the peptide text is derived from it. [ ]: non-standard residue; d: D form. LeuΨ(S-CHOHCH2)Ala = CC(C)C[C@H](N[*:1])[C@@H](O)C[C@@H](C)C(=O)[*:2]

Assay: T. gondii ME49Luc in HeLa cells, luciferase assay, 72 h, no IFN-y (AID 1259421)
Details: stronger effect = lower value, concentration not given here

SMILES | activity change, negative = inhibition
COc1cc2c(Oc3ccc(NC(=O)C4(C(=O)Nc5ccc(F)cc5)CC4)cc3F)ccnc2cc1OCCCN1CCOCC1 | -67.4% (inactive)
CN(Cc1cnc2nc(N)nc(N)c2n1)c1ccc(C(=O)N[C@@H](CCC(=O)O)C(=O)O)cc1 | -80.9% (active) and -28.7% (inactive)
N=C(N)c1ccc2cc(OC(=O)c3ccc(N=C(N)N)cc3)ccc2c1 | 4.69% (inactive)
COc1ccc(NC(=O)c2cc(OCCCN(C)C)nn2Cc2ccccc2)cc1 | 3.25% (inactive) and 7.86% (inactive)
COc1cc2ncnc(Oc3cccc(NC(=O)Nc4cc(C(C)(C)C(F)(F)F)on4)c3)c2cc1OC | -78.4% (active)
CC(C)(C)NC(=O)[C@H]1CCC2C3CCC4NC(=O)C=C[C@]4(C)C3CC[C@@]21C (some centres undefined) | 13.3% (inactive)
Nc1nnnn1-c1ccccc1 | 6.66% (inactive)
O=C1N[C@@H]2[C@@H](O)[C@@H](O)[C@H](O)[C@@H](CO)N2C1=O | 11.7% (inactive)
Cc1noc(-c2ccc(CSCCC(=O)O)cc2)c1NC(=O)OC(C)c1ccccc1Cl (centres undefined) | 13.3% (inactive)
Oc1c(I)cc(Cl)c2cccnc12 | 24.2% (inactive)
C=C[C@@H]1C[C@]1(NC(=O)[C@@H]1C[C@@H]2CN1C(=O)[C@H](C(C)(C)C)NC(=O)O[C@@H]1C[C@H]1CCCCCc1nc3ccc(OC)cc3nc1O2)C(=O)NS(=O)(=O)C1CC1 | 0.122% (inactive)
O=C1c2c(O)ccc(O)c2C(=O)c2c(NCCNCCO)ccc(NCCNCCO)c21 | -73.8% (active) and -3.38% (inactive)
CC(C)C[C@H](NC(=O)[C@H](CC(N)=O)NC(=O)[C@@H](NC(=O)[C@@H](N)CCC(=O)O)C(C)C)[C@@H](O)C[C@@H](C)C(=O)N[C@@H](C)C(=O)N[C@@H](CCC(=O)O)C(=O)N[C@@H](Cc1ccccc1)C(=O)O (H-EVN[LeuΨ(S-CHOHCH2)Ala]AEF-OH) | 3.01% (inactive)
COC(=O)Nc1nc2ccc(C(=O)c3ccccc3)cc2[nH]1 | -65.6% (inactive) and -76% (active)
O/N=C/c1cc[n+](COC[n+]2ccc(/C=N/O)cc2)cc1 | 8.88% (inactive)
O=C(Nc1cc(C(F)(F)F)cc(C(F)(F)F)c1)c1cc(Cl)ccc1O | -83.9% (active)
Cc1cc(Oc2ccc3nc(COc4ccc(CC5SC(=O)NC5=O)cc4)n(C)c3c2)cc(C)c1N (centres undefined) | 12.3% (inactive)
Cc1cc(O)cc(=O)o1 | 2.59% (inactive)
CCCCC[C@H](O)/C=C/[C@@H]1[C@H]2C/C(=C/CCCC(=O)O)O[C@H]2C[C@H]1O | 13.9% (inactive)
O=C(/C=C\n1cnc(-c2cc(C(F)(F)F)cc(C(F)(F)F)c2)n1)N1CC(F)(F)C1 | -81.3% (active)

SMILES | activity change, negative = inhibition
CCc1ccc(C(=O)C(C)CN2CCCCC2)cc1 (centres undefined) | 8.8% (inactive) and 14.4% (inactive)
CC(C)CC1C(=O)N2CCCC2C2(O)OC(NC(=O)C3C=C4c5cccc6[nH]c(Br)c(c56)CC4N(C)C3)(C(C)C)C(=O)N12 (centres undefined) | 18.4% (inactive)
CCCNC(C)C(=O)Nc1c(C)csc1C(=O)OC (centres undefined) | 20% (inactive)
Cc1cn([C@@H]2C[C@@H](O)[C@H](CO)O2)c(=O)[nH]c1=O | -2.77% (inactive)
CC(/C=C/C(=O)NO)=C\[C@@H](C)C(=O)c1ccc(N(C)C)cc1 | -69.6% (inactive)
O=c1[nH]c(=O)c2cn[nH]c2[nH]1 | -8.15% (inactive)
O=C(O)COc1ccc(OCCNC[C@@H](O)COc2ccccc2)cc1 | 0.151% (inactive)
OCC1OC(n2cnc3c(NC4CCCC4)nc(Cl)nc32)C(O)C1O (centres undefined) | -5.92% (inactive)
Cc1nc(C)c(-c2ccc(C3CCC(CC(=O)O)CC3)cc2)nc1C(N)=O (centres undefined) | 21.5% (inactive)
O=C(Nc1ccccc1)c1cc([N+](=O)[O-])ccc1Cl | 14.5% (inactive) and 9.52% (inactive)
COC(=O)C(Cc1ccc(OCCn2c(=O)sc3cc(C(=O)c4ccccc4)ccc32)cc1)C(=O)OC | 18.5% (inactive)
COc1cc([C@@H]2c3cc4c(cc3C(O[C@@H]3O[C@@H]5CO[C@@H](c6cccs6)OC5[C@H](O)[C@H]3O)C3COC(=O)[C@@H]32)OCO4)cc(OC)c1O (some centres undefined) | -79.4% (active)
Cc1ccc(-n2[nH]c(C)c(N=Nc3cccc(-c4cccc(C(=O)O)c4)c3O)c2=O)cc1C | -77.8% (active)
CN1C[C@H]2C[C@@H]1CN2c1cc2c(cc1F)c(=O)c(C(=O)O)cn2C1CC1 | 7.36% (inactive)
COc1ccc(C(=O)NCc2ccc(OCCN(C)C)cc2)cc1OC | -2.71% (inactive)
N=C(CC(O)COc1ccccc1-c1ccccc1)N1CCCCC1 (centres undefined) | 10.7% (inactive)
Nc1ncnc2c1ncn2C1OC(COP(=O)(O)O)C(O)C1O (stereo not drawn) (tested in a mixture with another compound) | 1.1% (inactive)
COC(=O)NC(C)CNc1nccc(-c2cn(C(C)C)nc2-c2cc(Cl)cc(NS(C)(=O)=O)c2F)n1 (centres undefined) | -71.5% (active)
C[C@@H](O)CNC(C)(C)CC(=O)N[C@@H]1CCc2ccccc2N(Cc2ccc(-c3ccccc3-c3nn[nH]n3)cc2)C1=O | 8.07% (inactive)
